Potency data for twelve compounds are collected here from PubChem BioAssay (NCATS).

Records with an inconclusive call do not appear. Where a call stands in place of a potency, no number is given. Active and inactive are the calls of the source. Calls follow the shape of the dose curve; as a rule, active = well fitted cell-killing curve with a large enough effect; inconclusive = small, poorly fitted or top-dose-only effect, or effect the other way; inactive = flat fitted curve, though single readings scatter.
Potency is read from the fitted curve at half-maximal effect.

For the assay, the system named is C33A. In words: Primary qHTS to identify gynecologic anti-cancer compounds using libraries of approved drugs and bioactive compounds (AID 1345084). Also: nearly all actives have a fitted effect of over 55% in size. Conditions: Gynecologic cancer cell panel viability, ATPlite luminescence, 48 h; series mostly up to 57.5 µM. The method, boiled down:
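48 h compound exposure at 37 C, 5% CO2; five-point qHTS. ATPlite luminescence readout of cell ATP.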
(qHTS replaces the single test concentration by a dilution series.)
In the case of `CCOC(=O)C(CCc1ccccc1)NC(C)C(=O)N1C(=O)N(C)CC1C(=O)O` (configuration not stated), the Potency result is “inactive”.

In the case of `CC1=CCC2C(C)(C)CCC[C@]2(C)[C@@]12CC[C@](C)(CC(=O)O)O2` (some centres not stated), the Potency entry was “inactive”.

On to `CC1CCC2C(C)(C)[C@@H](O)CC[C@]2(C)C12Cc1c(O)cc3c(c1O2)CN(C(CCC(=O)O)C(=O)O)C3=O` (some centres not stated), for which the Potency result was “inactive”.

In the case of `Cc1cc(NC(=O)Nc2ccc(F)c(F)c2)n(-c2ccccc2)n1`, the Potency result was “inactive”.

`CC(/C=C/C1=CC2=CC(=O)C(C)(O)C(O)C2=CO1)=C\C(C)CCO` (configuration not stated): the Potency result is “inactive”.

With `CO[C@H]1C[C@@H]2CC[C@@H](C)[C@@](O)(O2)C(=O)C(=O)N2CCCC[C@H]2C(=O)O[C@H]([C@H](C)C[C@@H]2CC[C@H](n3cnnn3)[C@H](OC)C2)CC(=O)[C@H](C)/C=C(\C)[C@@H](O)[C@@H](OC)C(=O)[C@H](C)C[C@H](C)/C=C/C=C/C=C/1C`, the Potency result was “inactive”.

As to `Cn1c(=O)cc(N2CCCC(N)C2)n(Cc2cc(F)ccc2C#N)c1=O` (configuration not stated), the Potency entry is “inactive”.

Regarding `CCN1CCN(Cc2ccc(NC(=O)c3ccc(C)c(/C=C/c4cnc5[nH]ccc5c4OC)c3)cc2C(F)(F)F)CC1`, the Potency was 14.1 µM (active).

For `COc1c(Nc2ncc(Cl)c(N[C@H]3[C@@H](C(N)=O)[C@@H]4C=C[C@H]3C4)n2)ccc2c1CC[C@@H](N1CCOCC1)CC2`, the Potency entry is “inactive”.

Consider `CNC(=S)NS(=O)(=O)c1cc(CCNC(=O)c2cc(Cl)ccc2OC)ccc1OC`, for which the Potency result is “inactive”.

`COc1ccc(CC2NCCc3c2[nH]c2ccc(C)cc32)cc1OC` (configuration not stated): the Potency result is “inactive”.

`O=C(/C=C/c1cccc(S(=O)(=O)Nc2ccccc2)c1)NO`: the Potency is 11.2 µM (active).
